Results with a measured potency or affinity are listed apart.
What follows are compounds tested on Candida albicans. Settings: 32 ug/mL.

Row | SMILES | Inhibition
1 | COc1nc2nc3c(c(N)c2cc1C#N)CCCC3.Cl | 1.08%
2 | Cc1nc(Nc2ccccc2)c2c(C)nn(-c3ccccc3)c2n1 | -2.39%
3 | Nc1c2c(nc3c1C(c1c(Cl)cccc1Cl)c1ccc4ccccc4c1O3)CCCC2 (stereo not given) | -1.13%
4 | CC1CC(=O)Nc2c1c(Cl)nc1nc3c(c(N)c21)CCCC3 (stereo not given) | 3.48%
5 | COc1ccc2c(ccn2C)c1 | 1.33%
6 | CCOC(=O)C1=C(C)OC(N)=C(C#N)C1c1ccc(OC)cc1 (stereo not given) | 2.59%
7 | COc1nc2ccccc2cc1C=O | 6.13%
8 | COc1ccc(-c2cc(-c3cc4c(C)cc(C)cc4nc3Cl)cc(=O)[nH]2)cc1 | 1.74%
9 | COC(=O)C(=Cc1ccc(OC)cc1)NC(=O)c1ccccc1 | 6.47%
10 | C#CCN(C)Cc1cc2cc(OCOc3ccc4c(c3)cc(CN(C)CC#C)n4C)ccc2n1C | -0.1%
11 | C=CCNc1[nH]c2ccc(O)cc2c1C#N | 2.34%
12 | CC(C)(C)OC(=O)Nc1ccc(Cl)cn1 | -0.26%
13 | N#Cc1c(N)nc2c(c1-c1ccccc1)CN(Cc1ccccc1)CC2 | 1.07%
14 | C=C1CN(C)c2c(C#N)c(-c3ccccc3)c(C#N)c(=N)n21 | -0.24%
15 | CCCCCCC(C)NNC(=O)c1cc2ccccc2[nH]1 (stereo not given) | 3.47%
16 | O=C1SC(SCc2ccccc2)=NC1=Cc1cccc(OCc2ccccc2)c1 | 0.84%
17 | CC#CCN(Cc1ccccc1)c1nc(N)c(C#N)cc1C#N | 3.48%
18 | C#CCNc1nc(NCCC2CCN(Cc3ccccc3)CC2)c(C#N)cc1C#N | 3.57%
19 | Br.C#CCNCc1ccccc1 | -0.33%
20 | N#Cc1cc2c(N)c3c(nc2nc1Cl)CCN(Cc1ccccc1)C3 | 2.4%

Row | SMILES | Inhibition
21 | CCOC(=O)C1=C(C)Oc2nc3c(c(N)c2C1c1ccccc1OC)CCC3 (stereo not given) | -0.7%
22 | COc1cccc(C2C(C#N)=C(N)Oc3ccc4ccccc4c32)c1 (stereo not given) | 1.77%
23 | Cn1c(C(=O)NCc2ccccc2)cc2cc(OCCCC3CCN(Cc4ccccc4)CC3)ccc21 | 1.62%
24 | Clc1ccc(-c2cn3ccccc3n2)cc1 | -1.23%
25 | CCOC(=O)c1c[nH]c2ccc(OCc3ccccc3)cc12 | 0.34%
26 | CC1Cc2ccccc2N1/N=C/c1ccccc1 (stereo not given) | -2.78%
27 | CN(C)c1nc(Cl)c(C#N)c(-c2ccccc2)c1C#N | 3.09%
28 | O=C(Cc1c[nH]c2ccccc12)NN=C1CCCCCC1 | 1.07%
29 | Cc1ccc(-c2c(C#N)c(N)nc3c2S(=O)(=O)OC3(C)C)cc1 | 1.92%
30 | COc1ccc(C2C(C#N)=C(N)Oc3ccc4ccccc4c32)cc1 (stereo not given) | 1.62%
31 | C#CCN(C)c1cc(Cl)nc(N)n1 | 11.4%
32 | Cc1cnc2ccc(Cl)cn12 | 0.97%
33 | Nc1c2c(nc3nc4ccccc4nc13)CCCC2 | 2.21%
34 | N#Cc1c(Cl)nc(Cl)c(C#N)c1-c1ccccc1 | 34.6%
35 | COc1ccc(-c2cc(-c3ccccc3)c(C#N)c(N)n2)cc1 | -5.4%
36 | CC(=O)n1cc(/C=C2\N=C(c3ccccc3)OC2=O)c2ccccc21 | 1.66%
37 | O=C(O)c1cc2ccccc2[nH]1 [INDOLE-2-CARBOXYLIC ACID] | 26.2%
38 | c1ccc(-c2nc3c4cnn(-c5ccccc5)c4ncn3n2)cc1 | -0.93%
39 | O=C(Cc1c[nH]c2ccccc12)NNCc1ccccc1 | 0.22%
40 | CC(=O)O[C@H]1CC[C@H](NC(=O)c2ccccc2)CC1 | 3.3%

What follows are compounds tested on Cryptococcus neoformans. Settings: Concentration 32 ug.mL-1; ASSAY_TEST Inhibition of Fungal Growth; detection method Resazurin; Absorption (OD600-OD570); plate type 384well; NBS; CORNING #3640.

Row | SMILES | Inhibition
41 | COc1nc2nc3c(c(N)c2cc1C#N)CCCC3.Cl | -96.28%
42 | Cc1nc(Nc2ccccc2)c2c(C)nn(-c3ccccc3)c2n1 | -3.19%
43 | Nc1c2c(nc3c1C(c1c(Cl)cccc1Cl)c1ccc4ccccc4c1O3)CCCC2 (stereo not given) | -7.78%
44 | CC1CC(=O)Nc2c1c(Cl)nc1nc3c(c(N)c21)CCCC3 (stereo not given) | -92.92%
45 | COc1ccc2c(ccn2C)c1 | -1.95%
46 | CCOC(=O)C1=C(C)OC(N)=C(C#N)C1c1ccc(OC)cc1 (stereo not given) | -5.46%
47 | COc1nc2ccccc2cc1C=O | -2.5%
48 | COc1ccc(-c2cc(-c3cc4c(C)cc(C)cc4nc3Cl)cc(=O)[nH]2)cc1 | 0.64%
49 | COC(=O)C(=Cc1ccc(OC)cc1)NC(=O)c1ccccc1 | -1.73%
50 | C#CCN(C)Cc1cc2cc(OCOc3ccc4c(c3)cc(CN(C)CC#C)n4C)ccc2n1C | -41.21%
51 | C=CCNc1[nH]c2ccc(O)cc2c1C#N | -48.34%
52 | CC(C)(C)OC(=O)Nc1ccc(Cl)cn1 | -54%
53 | N#Cc1c(N)nc2c(c1-c1ccccc1)CN(Cc1ccccc1)CC2 | -3.99%
54 | C=C1CN(C)c2c(C#N)c(-c3ccccc3)c(C#N)c(=N)n21 | -51.34%
55 | CCCCCCC(C)NNC(=O)c1cc2ccccc2[nH]1 (stereo not given) | -2.85%
56 | O=C1SC(SCc2ccccc2)=NC1=Cc1cccc(OCc2ccccc2)c1 | -8.61%
57 | CC#CCN(Cc1ccccc1)c1nc(N)c(C#N)cc1C#N | -21.6%
58 | C#CCNc1nc(NCCC2CCN(Cc3ccccc3)CC2)c(C#N)cc1C#N | -89.93%
59 | Br.C#CCNCc1ccccc1 | -4.9%
60 | N#Cc1cc2c(N)c3c(nc2nc1Cl)CCN(Cc1ccccc1)C3 | -88.69%

Row | SMILES | Inhibition
61 | CCOC(=O)C1=C(C)Oc2nc3c(c(N)c2C1c1ccccc1OC)CCC3 (stereo not given) | -2.56%
62 | COc1cccc(C2C(C#N)=C(N)Oc3ccc4ccccc4c32)c1 (stereo not given) | -37.42%
63 | Cn1c(C(=O)NCc2ccccc2)cc2cc(OCCCC3CCN(Cc4ccccc4)CC3)ccc21 | -77.02%
64 | Clc1ccc(-c2cn3ccccc3n2)cc1 | -7.53%
65 | CCOC(=O)c1c[nH]c2ccc(OCc3ccccc3)cc12 | -4.09%
66 | CC1Cc2ccccc2N1/N=C/c1ccccc1 (stereo not given) | -3.88%
67 | CN(C)c1nc(Cl)c(C#N)c(-c2ccccc2)c1C#N | -9.38%
68 | O=C(Cc1c[nH]c2ccccc12)NN=C1CCCCCC1 | -2.54%
69 | Cc1ccc(-c2c(C#N)c(N)nc3c2S(=O)(=O)OC3(C)C)cc1 | -1.83%
70 | COc1ccc(C2C(C#N)=C(N)Oc3ccc4ccccc4c32)cc1 (stereo not given) | -30.57%
71 | C#CCN(C)c1cc(Cl)nc(N)n1 | -46.13%
72 | Cc1cnc2ccc(Cl)cn12 | 1.56%
73 | Nc1c2c(nc3nc4ccccc4nc13)CCCC2 | -107.03%
74 | N#Cc1c(Cl)nc(Cl)c(C#N)c1-c1ccccc1 | -43.27%
75 | COc1ccc(-c2cc(-c3ccccc3)c(C#N)c(N)n2)cc1 | -104.15%
76 | CC(=O)n1cc(/C=C2\N=C(c3ccccc3)OC2=O)c2ccccc21 | -2.55%
77 | O=C(O)c1cc2ccccc2[nH]1 [INDOLE-2-CARBOXYLIC ACID] | -9.27%
78 | c1ccc(-c2nc3c4cnn(-c5ccccc5)c4ncn3n2)cc1 | -6.06%
79 | O=C(Cc1c[nH]c2ccccc12)NNCc1ccccc1 | -1.3%
80 | CC(=O)O[C@H]1CC[C@H](NC(=O)c2ccccc2)CC1 | -39.27%

Source: ChEMBL document CHEMBL4513135, “CO-ADD screening of IQOG CSIS (Spain) compounds”
